From PubChem BioAssay (NCI) come the findings set out here.

The panel holds about 83,000 compounds, 20% with a hit somewhere; the sample as a whole holds those more often.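 Interpretation: 100, growth as untreated; towards 0, rising growth inhibition; 0, no net growth; 0 to -100, cell death. Compounds scoring below 10 were considered active.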 Calls of active or inactive are those of the source.

The assay has as its system MDA-MB-468 breast. The assay is described as follows: NCI-60 one-dose screen, 48 h (100 = growth as untreated, 0 = no growth, -100 = all killed). Conditions: 10 µM unless noted.
As for `O=C1NC(=S)S/C1=C\N1N=C(c2ccc(Cl)cc2)CC1c1ccc(F)cc1` (stereo not given), the growth is 92.3% (inactive). In the case of `COC(=O)/C(=C\c1c(-c2ccccc2)[nH]c2ccccc12)S(C)(=O)=O` it was 36.3% (inactive); in that of `FC(F)(F)c1ccc2c(Nc3cccc(C4CC(c5ccccc5)=NN4c4ccc(Cl)cc4)c3)ccnc2c1` (stereo not given), 47.4% (inactive). On to `O=C1NC(=O)c2cc([N+](=O)[O-])ccc21`, for which the growth is 96.1% (inactive). Turning to `Cc1ccc(Cl)cc1Nc1nc(C(F)(F)F)ccc1C(=O)N/N=C/c1c(Cl)cccc1Cl`, the growth was -13.1% (active).

`CCN(CC)CCOc1ccc(Nc2ncc3cc(-c4ccc(O)cc4)c(=O)n(C)c3n2)cc1`: the growth was 44.8% (inactive).

With `Nc1ccc(/C=N/Nc2ccnc3c(O)cccc23)c2cccnc12`, the growth was 73.6% (inactive).

In the case of `CN1CCN(Cc2ccc(NC(=O)c3cncc(C#Cc4cnc5ccc(Cl)nn45)c3)cc2C(F)(F)F)CC1`, the growth is -20.1% (active).

On to `O=[N+]([O-])c1ccc2[nH]cc(-c3c4ccsc4cc4[nH]c5ccc([N+](=O)[O-])cc5c34)c2c1`, for which the growth is 1.21% (active).

On to `CC(C)C[C@@H](NC(=O)[C@@H](Cc1ccccc1)NC(=O)c1cnccn1)B1Oc2ccc(C[C@H](NC(=O)[C@H](Cc3ccc4c(c3)OB([C@@H](CC(C)C)NC(=O)[C@@H](Cc3ccccc3)NC(=O)c3cnccn3)O4)NC(=O)[C@@H](N)CC3CCC4OB([C@@H](CC(C)C)NC(=O)[C@@H](CC5CCCCC5)NC(=O)C5CNCCN5)OC4C3)C(=O)NCCCC[C@@H]3NC(=O)[C@@H](Cc4ccccc4)NC(=O)[C@H](CC(=O)O)NC(=O)CNC(=O)[C@H](CCCNC(=N)N)NC3=O)cc2O1` (stereo not given in full), for which the growth is -41.5% (active). With `COc1cc2c(cc1OC)C(C)N(S(N)(=O)=O)CC2` (stereo not given), the growth was 99.6% (inactive). Under `S=c1[nH]cccc1-c1nnc2n1Nc1nc3ccc(Cl)cc3cc1CS2` stands 109% (inactive); under `Fc1ccc2c(-c3cncn3CCc3ccccc3)c[nH]c2c1`, 74.6% (inactive). In the case of `CC(=O)Nc1nc(C)c(C(=O)N/N=C/N2CCOCC2)s1` it was 116% (inactive); in that of `COc1ccc2c(c1)OC(N)=C(C#N)C2c1ccc(F)cc1` (stereo not given), 7.54% (active). Regarding `FC(F)(F)c1cccc(Oc2ccc(Nc3ncnc4ccc(OCCCN5CCOCC5)cc34)cc2Cl)c1`, the growth is 5.72% (active).

Turning to `O=C=NC(c1ccccc1)(c1ccccc1)c1ccccc1`, the growth was 118% (inactive). Regarding `COc1ccc(/C=C/C=C\C(=O)c2ccc(-n3ccnc3)cc2)cc1`, the growth was 92.4% (inactive).

Consider `COc1ccc(-n2c(C(O)c3ccccc3)nn(CN3CCOCC3)c2=S)cc1` (stereo not given), for which the growth was 97.5% (inactive).

Regarding `Nc1nc2ccc3[nH]ncc3c2c2c1CCCC2`, the growth was -46.8% (active). On to `S=c1cc(S)c2cc(Br)ccc2[nH]1`, for which the growth is 104% (inactive). Regarding `COc1ccc(C2=NN(C(C)=O)C(c3cn(Cc4ccc(Cl)cc4)c4ccccc34)C2)cc1` (stereo not given), the growth is 69.2% (inactive). Under `CC(C)Cn1c2c(c(=S)[nH]c1=O)CCC2` stands 112% (inactive). `NC(=S)N/N=C(/c1ccccc1)c1ccccc1N`: the growth is 18.4% (inactive). In the case of `Nc1cc(C(=O)O)cc(C(=O)O)c1` it was 112% (inactive); in that of `O=c1[nH]c2ccccc2cc1CSc1ccccc1Nc1nccc(-c2ccc(C(F)(F)F)cc2)n1`, 47.6% (inactive); in that of `CS(=O)(=O)c1ccc(-c2cnn3ccc(-c4cccc(S(=O)(=O)C5CC5)c4)nc23)cc1`, 27.7% (inactive). With `OC(c1cc(-c2ccc(Cl)cc2)nc2c(Cl)cccc12)C1CCCCN1` (stereo not given), the growth was -86.7% (active). In the case of `COc1ccccc1S(=O)(=O)Nc1ccc2c3c(cc(-c4ccoc4)nc13)C(=O)N2C` it was 39.7% (inactive); in that of `C[n+]1cc2c3c(ccc2c2ccc4cc5c(cc4c21)OCO5)OCO3`, -93.7% (active). With `CCCNC(=O)c1ccc(S(N)(=O)=O)cc1`, the growth was 82.1% (inactive).

Consider `CC(=O)OC[C@H]1OC(Sc2sc(C(=O)c3ccc(Br)cc3)c(N)c2-c2nc3ccccc3s2)[C@H](OC(C)=O)[C@@H](OC(C)=O)[C@H]1OC(C)=O` (stereo not given in full), for which the growth is 91.9% (inactive). In the case of `N[C@@H](Cc1cn(-c2ccnc3ccccc23)nn1)C(=O)O` it was 108% (inactive). With `O=C1[C@H]2Cc3c([nH]c4ccccc34)[C@@H](c3c(Cl)cccc3Cl)N2C(=O)CN1C1CCN(Cc2ccccc2)CC1`, the growth was 97.7% (inactive). `CCCCCCCNc1nc(C=O)ncc1-c1ccc(C(F)(F)F)cc1`: the growth is 103% (inactive).

As to `CS(=O)(=O)c1nccc(-c2c(-c3cccc(O)c3)nc3sccn23)n1`, the growth is 60.1% (inactive).

`COC(=O)[C@H](Cc1cn(C)cn1)NC(=O)[C@H](CC(C)C)NC(=O)Nc1cc(C(F)(F)F)cc(C(F)(F)F)c1`: the growth was -72.1% [100 µM] (active). In the case of `COc1ccc(OC)c(NC2=C(SCCc3ccccc3)C(=O)c3ccccc3C2=O)c1` it was 65.7% (inactive). Under `Cc1nc(Cl)cc(N(c2cc(Cl)nc(C)n2)c2ncc(C(=O)Nc3c(C)cccc3Cl)s2)n1` stands 42.1% (inactive). Regarding `CCCCCC/C=C1\CCC(CN2CCCC2)C1=O` (stereo not given), the growth is 73.2% (inactive).
